What all share (assay): DAPPL (digital affinity profiling via proximity ligation, sequencing); 10 mM Tris-HCl pH 7.5, 50 mM NaCl, 1 mM DTT, 4% glycerol, room temperature, 30 min; GST-TFs on glutathione beads, 16-mer random dsDNA library, 0.1% formaldehyde crosslink after washing; high values mean tight binding
One assay addresses T1, FEV (Homo sapiens, UniProt Q99581 1-238).
T1 sequence: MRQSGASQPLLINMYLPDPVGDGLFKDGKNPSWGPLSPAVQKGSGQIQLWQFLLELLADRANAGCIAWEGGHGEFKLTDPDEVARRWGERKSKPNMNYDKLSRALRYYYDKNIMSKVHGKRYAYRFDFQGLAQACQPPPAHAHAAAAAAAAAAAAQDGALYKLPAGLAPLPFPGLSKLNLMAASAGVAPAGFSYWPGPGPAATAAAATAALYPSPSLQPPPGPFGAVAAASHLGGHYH
Conditions: protein: recombinant; tags: N-terminal GST; dsDNA, one strand shown. The gist of the method:
(§1)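 Yeast served to express human transcription factors as GST fusions, which were then captured on glutathione beads and labelled with DNA barcodes. Pooled with a tag-only sample, they were incubated with 200 nmole of a 16-mer random double-stranded DNA library for 30 min at room temperature in Tris/NaCl/DTT/glycerol buffer, washed, crosslinked with 0.1% formaldehyde, ligated by proximity, amplified by PCR and sequenced. Dividing each hexamer's read frequency for a factor by its frequency for the tag-only sample gives the binding signal.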

Another assay concerns the target ETV5 (Homo sapiens, UniProt P41161 1-510). Conditions: protein: recombinant; tags: N-terminal GST; dsDNA, one strand shown. The method, boiled down: as §1
Another assay concerns the target HSF1 (Homo sapiens, UniProt Q00613 1-529). Conditions: protein: recombinant; tags: N-terminal GST; chain copies: 3; dsDNA, one strand shown. The method, boiled down:
as §1

For a further assay, the target named is T2, SPIC (Homo sapiens, UniProt Q8N5J4 1-248).
T2 sequence: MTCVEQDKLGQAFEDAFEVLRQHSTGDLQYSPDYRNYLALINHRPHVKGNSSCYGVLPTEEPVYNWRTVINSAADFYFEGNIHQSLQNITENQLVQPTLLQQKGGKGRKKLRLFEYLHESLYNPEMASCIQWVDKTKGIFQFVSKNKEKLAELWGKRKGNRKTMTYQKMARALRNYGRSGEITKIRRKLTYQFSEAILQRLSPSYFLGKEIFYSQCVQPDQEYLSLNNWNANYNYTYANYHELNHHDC
Particulars: protein: recombinant; tags: N-terminal GST; dsDNA, one strand shown. The gist of the method:
as §1

In a further assay the target is ELF4 (Homo sapiens, UniProt Q99607 1-663). Particulars: protein: recombinant; tags: N-terminal GST; dsDNA, one strand shown. The gist of the method: as §1
The target of the next assay is T3, ELK4 (Homo sapiens, UniProt P28324-2 1-405).
T3 sequence: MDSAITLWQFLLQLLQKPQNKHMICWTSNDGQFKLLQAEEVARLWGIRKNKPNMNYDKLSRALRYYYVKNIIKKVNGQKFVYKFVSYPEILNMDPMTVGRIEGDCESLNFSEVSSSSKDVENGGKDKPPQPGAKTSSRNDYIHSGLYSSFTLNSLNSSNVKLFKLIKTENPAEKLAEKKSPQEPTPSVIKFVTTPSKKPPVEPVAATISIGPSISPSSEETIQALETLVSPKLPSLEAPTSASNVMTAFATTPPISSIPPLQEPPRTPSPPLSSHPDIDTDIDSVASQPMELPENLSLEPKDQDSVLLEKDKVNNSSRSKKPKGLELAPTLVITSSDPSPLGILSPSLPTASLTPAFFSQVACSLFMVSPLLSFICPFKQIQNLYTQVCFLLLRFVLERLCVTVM
Conditions: protein: recombinant; tags: N-terminal GST; dsDNA, one strand shown. The gist of the method: as §1

The next assay concerns the target T4, ETV2 (Homo sapiens, UniProt O00321 1-342).
T4 sequence: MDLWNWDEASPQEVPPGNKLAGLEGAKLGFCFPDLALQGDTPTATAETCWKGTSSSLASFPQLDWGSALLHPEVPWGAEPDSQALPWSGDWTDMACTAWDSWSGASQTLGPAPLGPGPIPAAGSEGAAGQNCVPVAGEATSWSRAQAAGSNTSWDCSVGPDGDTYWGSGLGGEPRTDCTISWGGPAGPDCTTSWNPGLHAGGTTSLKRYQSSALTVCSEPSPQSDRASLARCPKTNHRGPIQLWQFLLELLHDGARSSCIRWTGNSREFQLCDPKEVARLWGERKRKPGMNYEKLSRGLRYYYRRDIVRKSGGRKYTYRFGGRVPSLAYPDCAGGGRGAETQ
Particulars: protein: recombinant; tags: N-terminal GST; dsDNA, one strand shown. The gist of the method:
as §1

The target in another assay is T5, ELF3 (Homo sapiens, UniProt P78545 1-371).
T5 sequence: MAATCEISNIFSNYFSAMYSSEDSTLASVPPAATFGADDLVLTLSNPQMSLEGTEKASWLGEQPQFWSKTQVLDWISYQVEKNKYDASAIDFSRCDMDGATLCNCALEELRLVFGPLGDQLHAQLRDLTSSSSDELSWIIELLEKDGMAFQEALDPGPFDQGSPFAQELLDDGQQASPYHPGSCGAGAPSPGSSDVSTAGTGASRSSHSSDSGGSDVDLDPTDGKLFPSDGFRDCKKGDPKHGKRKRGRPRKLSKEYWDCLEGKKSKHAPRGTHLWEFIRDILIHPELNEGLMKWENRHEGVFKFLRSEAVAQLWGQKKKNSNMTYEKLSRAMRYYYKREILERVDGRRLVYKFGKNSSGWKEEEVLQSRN
Conditions: protein: recombinant; tags: N-terminal GST; dsDNA, one strand shown. The gist of the method:
as §1

In another assay the target is CRX (Homo sapiens, UniProt O43186 1-299). Conditions: protein: recombinant; tags: N-terminal GST; dsDNA, one strand shown. The method, boiled down: as §1
Another assay has as its target ETV1 (Homo sapiens, UniProt P50549 1-477). Conditions: protein: recombinant; tags: N-terminal GST; dsDNA, one strand shown. The gist of the method: as §1
For another assay, the target named is T6, ERF (Homo sapiens, UniProt P50548 1-548).
T6 sequence: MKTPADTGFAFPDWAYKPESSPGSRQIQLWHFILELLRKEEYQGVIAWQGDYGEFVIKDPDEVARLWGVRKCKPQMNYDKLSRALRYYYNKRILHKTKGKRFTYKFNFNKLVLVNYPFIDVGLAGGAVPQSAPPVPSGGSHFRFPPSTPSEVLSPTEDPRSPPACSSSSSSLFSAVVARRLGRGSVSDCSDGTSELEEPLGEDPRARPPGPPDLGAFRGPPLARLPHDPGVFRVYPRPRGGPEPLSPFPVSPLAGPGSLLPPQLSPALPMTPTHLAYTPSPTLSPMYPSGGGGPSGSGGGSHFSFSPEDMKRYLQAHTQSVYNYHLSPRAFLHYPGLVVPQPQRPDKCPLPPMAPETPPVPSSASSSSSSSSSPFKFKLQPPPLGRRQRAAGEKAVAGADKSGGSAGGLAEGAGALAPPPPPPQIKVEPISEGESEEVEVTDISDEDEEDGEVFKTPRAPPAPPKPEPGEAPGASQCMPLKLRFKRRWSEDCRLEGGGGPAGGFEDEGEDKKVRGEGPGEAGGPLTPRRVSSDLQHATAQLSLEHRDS
Conditions: protein: recombinant; tags: N-terminal GST; dsDNA, one strand shown. The method, boiled down: as §1

The target of the next assay is T7, ETV3L (Homo sapiens, UniProt Q6ZN32 1-361).
T7 sequence: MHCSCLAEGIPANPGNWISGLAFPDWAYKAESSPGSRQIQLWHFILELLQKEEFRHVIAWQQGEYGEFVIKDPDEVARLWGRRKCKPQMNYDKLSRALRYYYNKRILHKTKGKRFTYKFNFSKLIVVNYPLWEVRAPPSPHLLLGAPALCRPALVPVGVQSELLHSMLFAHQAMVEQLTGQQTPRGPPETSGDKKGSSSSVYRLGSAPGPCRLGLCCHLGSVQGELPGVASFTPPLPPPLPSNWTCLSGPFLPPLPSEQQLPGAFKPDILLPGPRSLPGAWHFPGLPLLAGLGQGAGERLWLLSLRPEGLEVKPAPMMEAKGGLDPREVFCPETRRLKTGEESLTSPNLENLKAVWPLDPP
Particulars: protein: recombinant; tags: N-terminal GST; dsDNA, one strand shown. The method, boiled down:
as §1

The target of another assay is T8, ETS2 (Homo sapiens, UniProt P15036 1-469).
T8 sequence: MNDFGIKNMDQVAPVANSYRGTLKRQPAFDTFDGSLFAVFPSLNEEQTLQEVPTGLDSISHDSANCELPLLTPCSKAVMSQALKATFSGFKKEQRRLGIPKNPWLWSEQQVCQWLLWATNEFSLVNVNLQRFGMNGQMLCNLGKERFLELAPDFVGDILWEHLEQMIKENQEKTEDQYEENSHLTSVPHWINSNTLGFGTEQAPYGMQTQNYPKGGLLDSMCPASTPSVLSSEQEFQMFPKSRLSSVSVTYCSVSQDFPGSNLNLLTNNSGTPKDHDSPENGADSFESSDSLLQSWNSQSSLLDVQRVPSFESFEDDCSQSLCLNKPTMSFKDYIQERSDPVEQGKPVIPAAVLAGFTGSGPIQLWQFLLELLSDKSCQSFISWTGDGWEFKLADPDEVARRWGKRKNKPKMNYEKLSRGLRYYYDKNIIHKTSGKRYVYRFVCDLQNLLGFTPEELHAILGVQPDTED
Particulars: protein: recombinant; tags: N-terminal GST; dsDNA, one strand shown. The method, boiled down:
as §1

The next assay has as its target T9, SPDEF (Homo sapiens, UniProt O95238 1-335).
T9 sequence: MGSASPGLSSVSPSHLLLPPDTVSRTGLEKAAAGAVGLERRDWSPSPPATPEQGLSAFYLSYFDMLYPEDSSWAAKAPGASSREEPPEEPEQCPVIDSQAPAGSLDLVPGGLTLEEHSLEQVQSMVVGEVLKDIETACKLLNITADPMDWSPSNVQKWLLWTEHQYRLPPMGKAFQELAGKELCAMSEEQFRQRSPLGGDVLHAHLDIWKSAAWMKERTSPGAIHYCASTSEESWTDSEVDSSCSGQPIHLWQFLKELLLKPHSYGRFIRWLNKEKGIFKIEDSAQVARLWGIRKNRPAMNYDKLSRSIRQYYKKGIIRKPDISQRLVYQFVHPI
Conditions: protein: recombinant; tags: N-terminal GST; dsDNA, one strand shown. The gist of the method:
as §1

The next assay deals with T10, ETV7 (Homo sapiens, UniProt Q9Y603 1-341).
T10 sequence: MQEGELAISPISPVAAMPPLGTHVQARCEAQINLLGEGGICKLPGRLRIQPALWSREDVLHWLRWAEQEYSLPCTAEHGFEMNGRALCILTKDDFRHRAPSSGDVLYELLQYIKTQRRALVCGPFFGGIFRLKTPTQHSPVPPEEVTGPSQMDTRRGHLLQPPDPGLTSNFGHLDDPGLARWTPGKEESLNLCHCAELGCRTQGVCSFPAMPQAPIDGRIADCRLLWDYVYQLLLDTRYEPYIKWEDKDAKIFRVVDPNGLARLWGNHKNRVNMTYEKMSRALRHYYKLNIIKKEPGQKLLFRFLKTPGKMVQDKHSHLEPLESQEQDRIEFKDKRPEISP
Particulars: protein: recombinant; tags: N-terminal GST; dsDNA, one strand shown. The gist of the method:
as §1

For another assay, the target named is T11, ELF5 (Homo sapiens, UniProt Q9UKW6-2 1-255).
T11 sequence: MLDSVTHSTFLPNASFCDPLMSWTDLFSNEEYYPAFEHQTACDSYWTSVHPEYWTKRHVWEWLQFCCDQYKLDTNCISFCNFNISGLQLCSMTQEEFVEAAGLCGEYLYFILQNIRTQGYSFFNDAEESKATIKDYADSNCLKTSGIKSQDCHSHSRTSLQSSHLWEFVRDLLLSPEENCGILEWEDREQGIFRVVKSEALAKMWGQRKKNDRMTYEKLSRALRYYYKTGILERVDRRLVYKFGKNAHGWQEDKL
Conditions: protein: recombinant; tags: N-terminal GST; dsDNA, one strand shown. The method, boiled down: as §1

Another assay addresses T12, ETV3 (Homo sapiens, UniProt P41162-2 1-143).
T12 sequence: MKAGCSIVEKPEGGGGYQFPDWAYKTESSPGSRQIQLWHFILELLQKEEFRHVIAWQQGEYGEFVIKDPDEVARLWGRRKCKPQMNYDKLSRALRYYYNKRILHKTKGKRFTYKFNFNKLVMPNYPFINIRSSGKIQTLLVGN
Particulars: protein: recombinant; tags: N-terminal GST; dsDNA, one strand shown. The method, boiled down:
as §1

The target of the next assay is ETV6 (Homo sapiens, UniProt P41212 1-452). Particulars: protein: recombinant; tags: N-terminal GST; dsDNA, one strand shown. The gist of the method: as §1
Sequence of ETV6 (P41212 whole entry): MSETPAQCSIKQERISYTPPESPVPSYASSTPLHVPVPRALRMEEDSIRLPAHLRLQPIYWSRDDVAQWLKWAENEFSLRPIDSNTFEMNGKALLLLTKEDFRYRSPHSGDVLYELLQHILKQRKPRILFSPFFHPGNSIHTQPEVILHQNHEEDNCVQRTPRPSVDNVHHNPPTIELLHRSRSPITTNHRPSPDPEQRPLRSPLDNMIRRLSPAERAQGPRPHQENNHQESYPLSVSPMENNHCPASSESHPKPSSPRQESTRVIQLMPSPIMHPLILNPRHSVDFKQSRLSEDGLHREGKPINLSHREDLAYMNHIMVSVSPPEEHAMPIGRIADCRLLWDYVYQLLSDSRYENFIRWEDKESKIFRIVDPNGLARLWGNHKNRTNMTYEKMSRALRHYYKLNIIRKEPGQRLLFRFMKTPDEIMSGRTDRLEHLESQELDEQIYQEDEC

Sequence of ETV5 (P41161 whole entry): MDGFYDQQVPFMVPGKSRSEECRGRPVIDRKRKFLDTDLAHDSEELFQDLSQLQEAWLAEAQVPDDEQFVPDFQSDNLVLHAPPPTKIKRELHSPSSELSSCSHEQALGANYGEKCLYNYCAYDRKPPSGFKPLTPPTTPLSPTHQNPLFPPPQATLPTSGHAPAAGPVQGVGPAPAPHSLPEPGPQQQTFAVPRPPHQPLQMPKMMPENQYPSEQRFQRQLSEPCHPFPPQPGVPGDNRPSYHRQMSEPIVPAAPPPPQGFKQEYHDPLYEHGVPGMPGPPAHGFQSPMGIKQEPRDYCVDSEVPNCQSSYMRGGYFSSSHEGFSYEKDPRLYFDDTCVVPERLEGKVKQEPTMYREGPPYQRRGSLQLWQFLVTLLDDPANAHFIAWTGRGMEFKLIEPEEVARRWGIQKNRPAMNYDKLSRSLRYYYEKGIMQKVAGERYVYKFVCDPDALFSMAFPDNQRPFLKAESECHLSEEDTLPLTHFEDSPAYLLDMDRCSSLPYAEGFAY
Sequence of ELF4 (Q99607 whole entry): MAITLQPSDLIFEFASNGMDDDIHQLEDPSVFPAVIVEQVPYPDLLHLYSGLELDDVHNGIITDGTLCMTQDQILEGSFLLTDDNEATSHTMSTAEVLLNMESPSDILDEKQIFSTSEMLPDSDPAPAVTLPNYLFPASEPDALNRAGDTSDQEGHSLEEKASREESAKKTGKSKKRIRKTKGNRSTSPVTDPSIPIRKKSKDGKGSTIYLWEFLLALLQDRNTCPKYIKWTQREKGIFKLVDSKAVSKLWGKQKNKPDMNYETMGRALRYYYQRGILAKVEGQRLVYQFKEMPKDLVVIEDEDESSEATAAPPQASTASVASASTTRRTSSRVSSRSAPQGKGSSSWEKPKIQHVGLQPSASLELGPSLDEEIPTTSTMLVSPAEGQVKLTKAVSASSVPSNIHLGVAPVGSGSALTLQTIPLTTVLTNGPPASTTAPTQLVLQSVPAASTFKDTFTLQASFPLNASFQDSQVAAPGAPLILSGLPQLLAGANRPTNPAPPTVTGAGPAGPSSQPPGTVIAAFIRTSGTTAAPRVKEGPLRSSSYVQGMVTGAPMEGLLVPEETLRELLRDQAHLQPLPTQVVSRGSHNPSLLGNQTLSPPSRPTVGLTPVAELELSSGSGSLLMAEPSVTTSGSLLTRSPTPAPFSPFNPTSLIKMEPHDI
Sequence of HSF1 (Q00613 whole entry): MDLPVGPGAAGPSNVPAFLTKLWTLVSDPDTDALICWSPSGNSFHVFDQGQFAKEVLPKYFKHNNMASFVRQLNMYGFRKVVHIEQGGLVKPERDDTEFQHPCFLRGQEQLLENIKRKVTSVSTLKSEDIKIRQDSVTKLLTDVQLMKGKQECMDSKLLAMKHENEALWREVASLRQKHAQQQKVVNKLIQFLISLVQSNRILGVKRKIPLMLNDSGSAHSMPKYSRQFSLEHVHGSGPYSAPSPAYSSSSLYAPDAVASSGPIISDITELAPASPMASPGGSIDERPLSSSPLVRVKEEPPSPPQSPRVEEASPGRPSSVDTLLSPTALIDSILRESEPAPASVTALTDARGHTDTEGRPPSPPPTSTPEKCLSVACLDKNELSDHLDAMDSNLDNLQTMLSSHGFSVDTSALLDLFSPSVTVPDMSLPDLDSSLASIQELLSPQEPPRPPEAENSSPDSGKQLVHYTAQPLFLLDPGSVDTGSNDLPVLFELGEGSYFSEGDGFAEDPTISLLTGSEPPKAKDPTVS
Sequence of CRX (O43186 whole entry): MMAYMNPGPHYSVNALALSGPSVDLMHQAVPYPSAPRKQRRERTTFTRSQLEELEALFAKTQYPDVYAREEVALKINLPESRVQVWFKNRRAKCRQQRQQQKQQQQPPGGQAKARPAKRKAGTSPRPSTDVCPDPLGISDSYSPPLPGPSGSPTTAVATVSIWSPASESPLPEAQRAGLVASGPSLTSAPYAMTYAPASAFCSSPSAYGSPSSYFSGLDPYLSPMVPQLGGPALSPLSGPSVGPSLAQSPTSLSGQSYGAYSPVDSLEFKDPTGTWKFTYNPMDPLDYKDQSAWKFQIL
Sequence of ETV1 (P50549 whole entry): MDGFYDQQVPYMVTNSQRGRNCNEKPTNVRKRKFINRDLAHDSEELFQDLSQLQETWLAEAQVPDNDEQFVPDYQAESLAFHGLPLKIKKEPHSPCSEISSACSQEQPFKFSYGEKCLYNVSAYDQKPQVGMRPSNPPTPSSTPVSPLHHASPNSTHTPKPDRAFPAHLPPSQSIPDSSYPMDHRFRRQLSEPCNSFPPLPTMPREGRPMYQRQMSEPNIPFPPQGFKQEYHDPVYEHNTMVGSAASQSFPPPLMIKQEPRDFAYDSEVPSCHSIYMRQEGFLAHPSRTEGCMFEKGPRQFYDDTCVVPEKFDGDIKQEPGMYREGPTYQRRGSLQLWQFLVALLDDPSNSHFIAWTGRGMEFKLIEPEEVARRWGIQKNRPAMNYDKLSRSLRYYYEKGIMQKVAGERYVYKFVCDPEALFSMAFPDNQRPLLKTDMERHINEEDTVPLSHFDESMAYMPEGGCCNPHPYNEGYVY

Consider CGTTCG, for which the binding signal is 1.1 fold enrichment (6-mer frequency, TF over GST control) with FEV; 1.2 fold enrichment (6-mer frequency, TF over GST control) with ETV5; 1.43 fold enrichment (6-mer frequency, TF over GST control) with HSF1; 1.16 fold enrichment (6-mer frequency, TF over GST control) with SPIC; 1.32 fold enrichment (6-mer frequency, TF over GST control) with ELF4; 1.22 fold enrichment (6-mer frequency, TF over GST control) with ELK4. The binding signal was 1.44 fold enrichment (6-mer frequency, TF over GST control) with ETV2; 1.08 fold enrichment (6-mer frequency, TF over GST control) in the assay with ELF3; 1.04 fold enrichment (6-mer frequency, TF over GST control) in the assay with CRX; 1.19 fold enrichment (6-mer frequency, TF over GST control) with ETV1; 1.52 fold enrichment (6-mer frequency, TF over GST control) with ERF; 1.16 fold enrichment (6-mer frequency, TF over GST control) in the assay with ETV3L. The binding signal with ETS2 is 1.25 fold enrichment (6-mer frequency, TF over GST control); with SPDEF it was 1.04 fold enrichment (6-mer frequency, TF over GST control); with ETV7, 1.24 fold enrichment (6-mer frequency, TF over GST control); with ELF5 it was 1.26 fold enrichment (6-mer frequency, TF over GST control); in the assay with ETV3, 1.19 fold enrichment (6-mer frequency, TF over GST control); with ETV6 it was 1.29 fold enrichment (6-mer frequency, TF over GST control).
